# Laboratory results taken from PubChem BioAssay (EPA / NIEHS).
# Where “and” joins values, the source holds several entries; their conditions need not be identical. Equal entries are not always repeated. Records with an inconclusive call do not appear. Calls of active or inactive are those of the source. How the source made its calls: active means hit-call score of the fitted dose curve at least 0.9, where 1 is the maximum; inconclusive means response in the unintended direction; inactive means score below 0.9.
# Columns and labels:
# [1] = biological target: rat CYP2C11, Cyp2c11 (gene 29277) (UniProt P08683); test: NVS_ADME_rCYP2C11: NovaScreen (NVS) CYP450-related Enzyme Activity (ADME) Assay for rat CYP2C11 (AID 2283118)
# Method in brief: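 Cell-free recombinant rat enzyme with fluorescent substrate; readout 0.33 h after dosing, loss of signal versus acetonitrile control. Initial duplicate single-point at 10 uM; actives rerun in concentration series.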
# [2] = biological target: rat CYP2D1, Cyp2d1 (gene 266684) (UniProt P10633); test: NVS_ADME_rCYP2D1: NovaScreen (NVS) CYP450-related Enzyme Activity (ADME) Assay for rat CYP2D1 (AID 2283122)
# Method: (§1) NVS_ADME_rCYP2D1 is a biochemical, single-readout assay that uses extracted gene-proteins in a cell-free assay. Measurements were taken 0.75 hour after chemical dosing in a 96-well plate.NVS_ADME_rCYP2D1 is one of one assay component(s) measured or calculated from the NVS_ADME_rCYP2D1 assay. It is designed to make measurements of enzyme activity, a form of enzyme reporter, as detected with fluorescence intensity signals by Fluorescence technology.Data from the assay component NVS_ADME_rCYP2D1 was analyzed into 1 assay endpoint. This assay endpoint, NVS_ADME_rCYP2D1, was analyzed in the positive analysis fitting direction relative to Acetonitrile as the negative control and baseline of activity. Using a type of enzyme reporter, loss-of-signal activity can be used to understand changes in the enzymatic activity as they relate to the gene Cyp2d1. Furthermore, this assay endpoint can be referred to as a primary readout, because this assay has produced multiple assay endpoints where this one serves a enzymatic activity function. To generalize the intended target to other relatable targets, this assay endpoint is annotated to the cyp intended target family, where the subfamily is xenobiotic metabolism. […]
# rat CYP3A1, gene 25642 = test: NVS_ADME_rCYP3A1: NovaScreen (NVS) CYP450-related Enzyme Activity (ADME) Assay for rat CYP3A1 (AID 2283126)
# Method: as §1, with “NVS_ADME_rCYP3A1” for “NVS_ADME_rCYP2D1”, “0.5” for “0.75”, “plate.NVS_ADME_rCYP3A1” for “plate.NVS_ADME_rCYP2D1”, “NVS_ADME_rCYP3A1,” for “NVS_ADME_rCYP2D1,”, “Cyp3a23/3a1.” for “Cyp2d1.”
# [3] = biological target: human AKT serine/threonine Kinase 1 (AKT1), AKT1 (gene 207) (UniProt P31749); test: NVS_ENZ_hAKT1: NovaScreen (NVS) Enzymatic Assay for human AKT serine/threonine Kinase 1 (AKT1) (AID 2283138)
# Method: NVS_ENZ_hAKT1 is a biochemical, single-readout assay that uses extracted gene-proteins in a cell-free assay. Measurements were taken 1 hour after chemical dosing in a 384-well plate.NVS_ENZ_hAKT1 is one of one assay component(s) measured or calculated from the NVS_ENZ_hAKT1 assay. It is designed to make measurements of enzyme activity, a form of enzyme reporter, as detected with fluorescence intensity signals by Fluorescence and electrophoretic mobility shift technology.Data from the assay component NVS_ENZ_hAKT1 was analyzed into 1 assay endpoint. This assay endpoint, NVS_ENZ_hAKT1, was analyzed in the positive analysis fitting direction relative to DMSO as the negative control and baseline of activity. Using a type of enzyme reporter, loss-of-signal activity can be used to understand changes in the enzymatic activity as they relate to the gene AKT1. Furthermore, this assay endpoint can be referred to as a primary readout, because this assay has produced multiple assay endpoints where this one serves a enzymatic activity function. To generalize the intended target to other relatable targets, this assay endpoint is annotated to the kinase intended target family, where the subfamily is serine/threonine kinase. […]
# [4] = biological target: rat CYP3A2, Cyp3a2 (gene 266682) (UniProt P05183); test: NVS_ADME_rCYP3A2: NovaScreen (NVS) CYP450-related Enzyme Activity (ADME) Assay for rat CYP3A2 (AID 2283128)
# Method in brief: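 Cell-free rat CYP3A2 enzyme assay with fluorescent substrate, read 0.5 h after dosing. Primary duplicate screen at 10 uM; actives run in concentration-response up to 20 uM, relative to acetonitrile baseline.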
# [5] = biological target: human Caspase 10 (CASP10), CASP10 (gene 843) (UniProt Q92851); test: NVS_ENZ_hCASP10: NovaScreen (NVS) Enzymatic Assay for human Caspase 10 (CASP10) (AID 2283133)
# Method: NVS_ENZ_hCASP10 is a biochemical, single-readout assay that uses extracted gene-proteins from E. coli in a cell-free assay. Measurements were taken 1 hour after chemical dosing in a 96-well plate.NVS_ENZ_hCASP10 is one of one assay component(s) measured or calculated from the NVS_ENZ_hCASP10 assay. It is designed to make measurements of enzyme activity, a form of enzyme reporter, as detected with fluorescence intensity signals by Fluorescence technology.Data from the assay component NVS_ENZ_hCASP10 was analyzed into 1 assay endpoint. This assay endpoint, NVS_ENZ_hCASP10, was analyzed in the positive analysis fitting direction relative to DMSO as the negative control and baseline of activity. Using a type of enzyme reporter, loss-of-signal activity can be used to understand changes in the enzymatic activity as they relate to the gene CASP10. Furthermore, this assay endpoint can be referred to as a primary readout, because this assay has produced multiple assay endpoints where this one serves a enzymatic activity function. To generalize the intended target to other relatable targets, this assay endpoint is annotated to the protease intended target family, where the subfamily is cysteine protease. […]
# [6] = biological target: human Acid Phosphatase 1 (ACP1), ACP1 (gene 52) (UniProt P24666); test: NVS_ENZ_hACP1: NovaScreen (NVS) Enzymatic Assay for human Acid Phosphatase 1 (ACP1) (AID 2283136)
# Method in brief: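 Recombinant enzyme expressed in Sf9 cells, tested cell-free; activity read by fluorescence with electrophoretic mobility shift separation of substrate and product, 1.5 h after dosing. Primary screen in duplicate at 25 uM, actives then run in concentration series; loss of signal versus DMSO.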
# Caspase-3 (Homo sapiens) = Caspase-3 (Homo sapiens) (UniProt P42574); test: NVS_ENZ_hCASP3: NovaScreen (NVS) Enzymatic Assay for human Caspase 3 (CASP3) (AID 2283139)
# Method in brief: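 Recombinant human caspase-3 from E. coli with a fluorogenic substrate, read by fluorescence 1 h after dosing. Primary screen in duplicate at 25 uM. Actives (for example ≥30% inhibition) rerun as concentration-response up to 50 uM.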
# Sequence of rat CYP2C11, Cyp2c11 (gene 29277) (P08683 whole entry, looked up): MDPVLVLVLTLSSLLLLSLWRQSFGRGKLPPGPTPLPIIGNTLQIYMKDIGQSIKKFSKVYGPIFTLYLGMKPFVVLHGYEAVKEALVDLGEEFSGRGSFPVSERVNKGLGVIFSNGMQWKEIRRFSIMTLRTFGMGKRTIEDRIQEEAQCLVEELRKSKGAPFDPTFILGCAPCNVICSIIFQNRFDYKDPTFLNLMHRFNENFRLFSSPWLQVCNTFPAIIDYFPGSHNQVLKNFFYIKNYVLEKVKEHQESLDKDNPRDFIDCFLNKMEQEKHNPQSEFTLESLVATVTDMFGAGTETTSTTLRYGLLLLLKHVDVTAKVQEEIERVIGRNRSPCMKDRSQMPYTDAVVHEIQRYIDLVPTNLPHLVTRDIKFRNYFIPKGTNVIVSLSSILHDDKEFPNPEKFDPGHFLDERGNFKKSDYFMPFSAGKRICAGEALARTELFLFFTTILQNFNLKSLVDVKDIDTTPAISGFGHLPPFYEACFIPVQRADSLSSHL
# Sequence of human AKT serine/threonine Kinase 1 (AKT1), AKT1 (gene 207) (P31749 whole entry, looked up): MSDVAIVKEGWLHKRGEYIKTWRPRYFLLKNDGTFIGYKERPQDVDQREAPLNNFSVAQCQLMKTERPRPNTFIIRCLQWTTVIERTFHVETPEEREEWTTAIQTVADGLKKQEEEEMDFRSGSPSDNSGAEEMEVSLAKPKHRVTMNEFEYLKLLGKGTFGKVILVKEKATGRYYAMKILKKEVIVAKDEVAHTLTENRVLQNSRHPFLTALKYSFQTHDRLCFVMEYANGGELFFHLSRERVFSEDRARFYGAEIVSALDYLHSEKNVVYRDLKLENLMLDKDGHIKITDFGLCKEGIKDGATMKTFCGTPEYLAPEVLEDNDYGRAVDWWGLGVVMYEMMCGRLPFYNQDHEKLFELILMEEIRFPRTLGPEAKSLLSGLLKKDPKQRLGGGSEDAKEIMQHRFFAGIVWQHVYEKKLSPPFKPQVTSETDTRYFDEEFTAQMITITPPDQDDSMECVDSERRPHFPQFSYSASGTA
# Sequence of human Acid Phosphatase 1 (ACP1), ACP1 (gene 52) (P24666 whole entry, looked up): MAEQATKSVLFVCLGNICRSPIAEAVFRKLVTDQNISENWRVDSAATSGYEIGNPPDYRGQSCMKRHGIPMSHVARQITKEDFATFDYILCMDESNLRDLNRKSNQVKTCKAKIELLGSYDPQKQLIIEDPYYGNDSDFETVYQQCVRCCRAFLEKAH
# Sequence of human Caspase 10 (CASP10), CASP10 (gene 843) (Q92851 whole entry, looked up): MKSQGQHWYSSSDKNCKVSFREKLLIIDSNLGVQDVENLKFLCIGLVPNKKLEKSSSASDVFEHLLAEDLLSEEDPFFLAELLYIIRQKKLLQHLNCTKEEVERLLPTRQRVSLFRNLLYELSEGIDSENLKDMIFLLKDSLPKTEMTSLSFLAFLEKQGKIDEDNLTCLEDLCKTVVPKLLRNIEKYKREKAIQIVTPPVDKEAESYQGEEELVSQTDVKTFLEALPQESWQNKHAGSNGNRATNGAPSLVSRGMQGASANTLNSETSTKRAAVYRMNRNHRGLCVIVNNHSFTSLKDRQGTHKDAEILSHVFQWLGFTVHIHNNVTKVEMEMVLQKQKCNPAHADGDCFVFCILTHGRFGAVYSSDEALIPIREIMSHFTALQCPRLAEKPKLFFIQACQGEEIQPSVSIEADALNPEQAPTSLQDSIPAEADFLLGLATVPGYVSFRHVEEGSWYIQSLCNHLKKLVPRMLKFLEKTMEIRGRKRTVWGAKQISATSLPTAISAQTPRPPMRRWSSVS
# Sequence of rat CYP2D1, Cyp2d1 (gene 266684) (P10633 whole entry, looked up): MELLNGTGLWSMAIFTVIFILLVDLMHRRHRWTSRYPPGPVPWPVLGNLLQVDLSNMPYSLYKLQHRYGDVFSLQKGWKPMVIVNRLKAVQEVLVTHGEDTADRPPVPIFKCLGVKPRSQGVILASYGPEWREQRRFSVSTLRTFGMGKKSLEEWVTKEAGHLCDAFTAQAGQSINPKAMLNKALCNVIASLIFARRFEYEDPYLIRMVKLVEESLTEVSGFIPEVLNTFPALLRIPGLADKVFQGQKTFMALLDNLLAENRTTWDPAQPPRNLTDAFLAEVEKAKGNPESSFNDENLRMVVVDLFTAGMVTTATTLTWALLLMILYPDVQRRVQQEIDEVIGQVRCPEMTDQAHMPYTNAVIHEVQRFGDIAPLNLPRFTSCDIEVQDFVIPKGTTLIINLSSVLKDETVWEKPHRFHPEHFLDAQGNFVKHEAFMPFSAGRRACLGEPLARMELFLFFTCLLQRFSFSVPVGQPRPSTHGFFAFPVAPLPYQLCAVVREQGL
# Sequence of Caspase-3 (Homo sapiens) (P42574 whole entry, looked up): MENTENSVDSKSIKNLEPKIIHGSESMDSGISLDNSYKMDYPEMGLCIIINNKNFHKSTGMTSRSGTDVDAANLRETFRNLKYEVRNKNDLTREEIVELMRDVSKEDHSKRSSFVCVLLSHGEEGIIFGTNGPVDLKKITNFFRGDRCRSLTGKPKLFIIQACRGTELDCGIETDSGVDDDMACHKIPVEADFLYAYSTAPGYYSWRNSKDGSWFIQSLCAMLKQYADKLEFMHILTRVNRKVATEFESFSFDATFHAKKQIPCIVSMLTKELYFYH
# Sequence of rat CYP3A2, Cyp3a2 (gene 266682) (P05183 whole entry, looked up): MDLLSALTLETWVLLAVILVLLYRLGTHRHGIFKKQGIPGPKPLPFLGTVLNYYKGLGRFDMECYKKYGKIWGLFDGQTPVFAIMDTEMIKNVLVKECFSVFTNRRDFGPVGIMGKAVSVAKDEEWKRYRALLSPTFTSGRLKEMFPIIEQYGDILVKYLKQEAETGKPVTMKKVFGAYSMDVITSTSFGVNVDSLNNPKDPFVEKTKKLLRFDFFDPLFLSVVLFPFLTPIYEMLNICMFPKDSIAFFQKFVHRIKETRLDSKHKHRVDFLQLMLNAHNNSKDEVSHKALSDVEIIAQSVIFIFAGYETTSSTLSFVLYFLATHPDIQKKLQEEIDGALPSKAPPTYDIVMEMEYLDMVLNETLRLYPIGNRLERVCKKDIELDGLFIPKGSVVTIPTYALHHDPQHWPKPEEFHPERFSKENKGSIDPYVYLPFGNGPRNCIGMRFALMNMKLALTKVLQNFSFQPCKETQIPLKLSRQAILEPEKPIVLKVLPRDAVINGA
structure (smiles),measurement,setting,value
C[C@]12CCC(=O)C=C1CC[C@@H]1[C@@H]2CC[C@@]2(C)[C@H]1CC[C@]2(C)O,AC50,[1],3.82 µM (active) and 2.41 µM (active) and 2.57 µM (active)
CCNc1nc(NC(C)C)nc(SC)n1,outcome,[2],inactive
same,AC50,"rat CYP3A1, gene 25642",6.58 µM (active)
same,outcome,[3],inactive
CCC(C)(CC)c1cc(NC(=O)c2c(OC)cccc2OC)on1,AC50,[4],0.981 µM (active)
O=C(O)C(F)(F)C(F)(F)C(F)(F)C(F)(F)C(F)(F)C(F)(F)C(F)(F)C(F)(F)C(F)(F)F,outcome,[5],inactive
Clc1ccc(C(Cl)(Cl)Cl)cc1,outcome,[5],inactive
O=C(O)C(F)(F)C(F)(F)C(F)(F)C(F)(F)C(F)(F)C(F)(F)C(F)(F)C(F)(F)F,outcome,[6],inactive
CC1=C2C[C@H]3[C@@H](CC=C4C[C@@H](O)CC[C@@]43C)[C@@H]2CC[C@]12O[C@@H]1C[C@H](C)CN[C@H]1[C@H]2C,outcome,[6],inactive
Cc1ccccc1CO[C@@H]1C[C@@]2(C(C)C)CC[C@]1(C)O2,outcome,[3],inactive
CC(C)(c1ccccc1)c1ccc(O)cc1,outcome,Caspase-3 (Homo sapiens),inactive
